Data published in ChEMBL document CHEMBL4513146, “CO-ADD screening of Karazin Kharkiv National University (Ukraine) compounds”.
Measured potencies and affinities stand elsewhere.

Legend:
Staphylococcus aureus = details: Concentration 32 ug.mL-1;; ASSAY_TEST Inhibition of Bacterial Growth; detection method Absorption (OD600); MEDIA CAMHB; plate type 384well; NBS; CORNING #3640; time 18 hr
Escherichia coli = details: Concentration 32 ug.mL-1;; ASSAY_TEST Inhibition of Bacterial Growth; detection method Absorption (OD600); MEDIA CAMHB; plate type 384well; NBS; CORNING #3640; time 18 hr

| Compound | Inhibition (Staphylococcus aureus) [%] | Inhibition (Escherichia coli) [%] |
| --- | --- | --- |
| Cc1cc(C)c(C(=O)CSc2nnc3c(=O)n(-c4ccc(F)c(F)c4)ccn23)cc1C | 17 | -3.21 |
| O=S(=O)(c1ccc2nncn2c1)N(Cc1cc(F)cc(F)c1)c1ccc2c(c1)OCO2 | 8.77 | -5.98 |
| Cc1cc(C)cc(N(Cc2cccc(Cl)c2)S(=O)(=O)c2cccn3cnnc23)c1 | 7.13 | -3.73 |
| C=Cc1ccc(Cn2nc3c(=O)n(-c4ccc(C)c(C)c4)ccn3c2=O)cc1 | 0.4 | 3.59 |
| O=C(NCc1ccccc1)c1ccc2nn(CC(=O)N3CCN(c4ccccc4)CC3)c(=O)n2c1 | 4.31 | -4.36 |
| O=C(Cn1nc2nc(Nc3ccc(F)cc3)ccn2c1=O)N1CCCc2ccccc21 | 5.55 | -6.76 |
| CCOc1ccc(-n2ccn3c(SCC(=O)c4ccc(OC)cc4)nnc3c2=O)cc1 | 15.17 | -3.52 |
| Cc1ccc(C)c(Cn2nc3c(=O)n(-c4ccc(C)c(C)c4)ccn3c2=O)c1 | 6.02 | -6.59 |
| COc1ccc(OC)c(NC(=O)Cn2nc3ccc(-c4ccc(C)cc4)nn3c2=O)c1 | -7.96 | -11.89 |
| COc1cccc(-n2ccn3c(SCC(=O)c4ccc(OC)c(OC)c4)nnc3c2=O)c1 | 10.14 | 2.93 |
| Cc1ccc(-n2ccn3c(SCC(=O)c4c[nH]c5ccccc45)nnc3c2=O)cc1C | 8.58 | 3.16 |
| N#Cc1cccc(NC(=O)Cn2nc3c4cc(-c5ccc(Cl)cc5)nn4ccn3c2=O)c1 | 2.28 | -5.31 |
| CCc1nnc2c(S(=O)(=O)N(Cc3ccc(C)cc3)c3ccc(C(C)C)cc3)cccn12 | 16.04 | -0.02 |
| COc1ccccc1NC(=O)Cn1nc2c(SCc3ccccc3)nccn2c1=O | -5.43 | -12.47 |
| Cc1cc2nn(CC(=O)NCc3ccc4c(c3)OCO4)c(=O)n2c(Nc2ccccc2C)n1 | 0.76 | -4.19 |
| COC(=O)c1ccc(NC(=O)Cn2nc3c(Oc4ccccc4)nccn3c2=O)cc1 | 1.06 | -10.41 |
| COc1ccc(-c2cc3c4nn(CC(=O)Nc5cc(C)ccc5C)c(=O)n4ccn3n2)cc1 | 3.16 | 2.02 |
| COc1ccc(-c2cc3c4nnc(SCC(=O)Nc5ccc(C)cc5Cl)n4ccn3n2)cc1 | 2.3 | -3.13 |
| Cc1ccc(NC(=O)c2ccc3nnc(SCC(=O)Nc4ccc(Br)cc4)n3c2)cc1 | -2.55 | -1.72 |
| CC(=O)c1ccc(NC(=O)Cn2nc3ccc(Sc4ccccc4)nn3c2=O)cc1 | 5.54 | -7.82 |
| Cc1ccc(NC(=O)Cn2nc3ccc(SC(C)(C)C)nn3c2=O)c(Cl)c1 | -0.06 | -7.75 |
| COC(=O)c1cccc(NC(=O)Cn2nc3c(SCc4ccc(Cl)cc4)nccn3c2=O)c1 | 6.19 | -8.47 |
| O=C(Cn1nc2c3c4c(sc3ncn2c1=O)CCCC4)N1CCc2ccccc2C1 | 0.97 | 2.08 |
| O=C(Cn1nc2nc(Nc3ccc(F)cc3)ccn2c1=O)NCC1CCCO1 (stereo not given) | 2.52 | -9.11 |

| Compound | Inhibition (Staphylococcus aureus) [%] | Inhibition (Escherichia coli) [%] |
| --- | --- | --- |
| O=c1n(Cc2cc(F)cc(F)c2)nc2ccc(-c3ccccc3)nn12 | 8.62 | -1.58 |
| COc1ccc(-c2cc3c4nnc(SCC(=O)Nc5ccc(OC)c(Cl)c5)n4ccn3n2)cc1 | 3.66 | -2.1 |
| Cc1cc2nn(CC(=O)Nc3ccc(F)c(F)c3)c(=O)n2c(Nc2ccc(C)c(F)c2)n1 | 7.73 | -3.04 |
| COc1cccc(-n2ccn3c(SCc4cccc(F)c4)nnc3c2=O)c1 | 11.5 | -8.02 |
| CCCc1nnc2c(=O)n(CC(=O)Nc3ccc(Cl)c(Cl)c3)c3ccccc3n12 | -1.25 | 0.68 |
| Cc1ccc(Oc2nc3ccccc3n3c(=O)n(CC(=O)Nc4cccc(C(F)(F)F)c4)nc23)cc1 | 0.5 | -3.3 |
| O=S(=O)(c1ccc2nncn2c1)N(Cc1cccc(F)c1)c1ccc2c(c1)OCCO2 | 1.17 | -4.29 |
| COc1cccc(CN(c2cc(F)cc(F)c2)S(=O)(=O)c2ccc3nnc(C)n3c2)c1 | 7.94 | -9.84 |
| COc1cc(NC(=O)CSc2nnc3c(=O)n(-c4ccc(C)c(C)c4)ccn23)cc(OC)c1 | 3.54 | -13.82 |
| COc1ccc(NC(=O)c2ccc3nn(CC(=O)Nc4ccc(C)c(F)c4)c(=O)n3c2)cc1 | 8.14 | -7.69 |
| CCCCn1c(=O)c2sccc2n2c(CCC(=O)NC(C)C34CC5CC(CC(C5)C3)C4)nnc12 (stereo not given) | 9.01 | 0.33 |
| O=c1c2sccc2n2c(=O)n(Cc3ccccc3F)nc2n1Cc1cccs1 | -3.2 | -12.46 |
| COc1ccccc1-n1ccn2c(SCC(=O)Nc3ccc4c(c3)OCO4)nnc2c1=O | 7.67 | -8.08 |
| COc1ccc(N2CCN(C(=O)Cn3nc4ccc(S(=O)(=O)C(C)(C)C)nn4c3=O)CC2)cc1 | 12.76 | 0.99 |
| CCCc1nnc2c(=O)n(CC(=O)Nc3ccc(Br)cc3)c3ccccc3n12 | 11.05 | 2.53 |
| Cc1ccc(NC(=O)Cn2nc3ccc(SCc4ccc(Cl)cc4)nn3c2=O)c(C)c1 | -11.8 | -8.79 |
| COc1ccc(C)cc1NC(=O)Cn1nc2ccc(SCc3ccc(Cl)cc3)nn2c1=O | 8.35 | -14.85 |
| Cc1ccc(-c2ccc3nn(CC(=O)Nc4ccc(Cl)cc4F)c(=O)n3n2)cc1 | 8.27 | -2.22 |
| COc1ccc(CNC(=O)Cn2nc3c(N4CCN(c5ccccc5C)CC4)nccn3c2=O)cc1 | 6.39 | -3.43 |
| C=Cc1ccc(CSc2nnc3c(=O)n(-c4ccc(F)cc4)ccn23)cc1 | 18.57 | -2.33 |
| O=c1c2nnc(SCc3ccc(Cl)cc3)n2ccn1-c1ccc(F)cc1 | 4.01 | 2.84 |
| Cc1ccc(-c2cc3c4nn(CC(=O)Nc5ccc6c(c5)OCCO6)c(=O)n4ccn3n2)cc1C | 13.07 | -3.26 |
| CC(C)(C)NC(=O)Cn1nc2n(Cc3ccco3)c(=O)c3sccc3n2c1=O | -2.47 | -8.7 |
| COC(=O)c1ccccc1NC(=O)Cn1nc2c3cc(-c4ccc(Cl)cc4)nn3ccn2c1=O | 10.87 | 6.58 |

| Compound | Inhibition (Staphylococcus aureus) [%] | Inhibition (Escherichia coli) [%] |
| --- | --- | --- |
| CSc1cccc(NC(=O)Cn2nc3ccc(SC(C)(C)C)nn3c2=O)c1 | -2.88 | 1.52 |
| COC(=O)c1ccc(NC(=O)Cn2nc3c4sc(N5CCCC5)nc4ncn3c2=O)cc1 | -12.82 | -9.22 |
| CC(C)c1nnc2c(=O)n(CC(=O)Nc3cccc(Cl)c3)c3ccccc3n12 | 5.77 | -3.24 |
| COC(=O)c1ccc(NC(=O)Cn2nc3c4cc(-c5ccc(OC)cc5)nn4ccn3c2=O)cc1 | 11.91 | 3.86 |
| COc1ccc(Cl)cc1NC(=O)CSc1nc2ccccc2n2cnnc12 | 12.82 | 5.77 |
| COC(=O)c1cccc(NC(=O)Cn2nc3ccc(-c4ccc(C)c(C)c4)nn3c2=O)c1 | 2.69 | -10.93 |
| COc1cc(OC)c(NC(=O)Cn2nc3ccc(Sc4ccc(C)cc4)nn3c2=O)cc1Cl | -4.96 | -10.5 |
| O=C(CSc1nc2ccccc2n2c(-c3ccccc3)nnc12)Nc1ccc(Br)cc1 | 12.1 | -0.27 |
| O=c1n(Cc2ccc3c(c2)OCO3)nc2c(S(=O)(=O)N3CCCC3)cccn12 | 0.67 | -7.1 |
| CCOC(=O)N1CCN(C(=O)CCc2nnc3c4cc(-c5ccccc5)nn4ccn23)CC1 | 4.14 | -0.18 |
| COC(=O)c1ccc(NC(=O)Cn2nc3c(N4CCOCC4)nccn3c2=O)cc1 | 12.61 | 0.79 |
| COc1cccc(-n2ccn3c(SCC(=O)Nc4ccc(F)cc4F)nnc3c2=O)c1 | 12.12 | -6.2 |
| Cc1ccc(-c2cc3c4nn(CC(=O)Nc5cccc(Br)c5)c(=O)n4ccn3n2)cc1 | 8.15 | 0.32 |
| Cc1cc(C)c(NC(=O)Cn2nc3c(Sc4ccccc4)nccn3c2=O)c(C)c1 | 5.4 | -7.73 |
| Cc1ccc(NC(=O)Cn2nc3ccc(SC4CCCCC4)nn3c2=O)cc1 | -13.21 | -13.34 |
| CCOc1ccc(-n2ccn3c(SCC(=O)c4ccccc4)nnc3c2=O)cc1 | 6.87 | 1.63 |
| O=C(Cn1nc2c3cc(-c4ccc(Cl)cc4)nn3ccn2c1=O)Nc1ccc2c(c1)OCCO2 | -0.49 | -1.57 |
| COc1cccc(-n2ccn3c(SCC(=O)Nc4ccc(OC)c(OC)c4)nnc3c2=O)c1 | 14.09 | -2.6 |
| O=c1n(Cc2ccccc2F)nc2ccc(S(=O)(=O)N3CCCCCC3)cn12 | 2.98 | -8.1 |
| COc1ccc(OC)c(NC(=O)Cn2nc3c(SCc4ccc(Cl)cc4)nccn3c2=O)c1 | -7.47 | -4.33 |
| COc1ccc(N(Cc2ccc(OC)c(F)c2)S(=O)(=O)c2ccc3nncn3c2)cc1 | 2.98 | -0.06 |
| CCOc1ccc(NC(=O)Cn2nc3c4c5c(sc4ncn3c2=O)CCCC5)cc1 | -17.71 | 0.82 |
